Rows were chosen to be rich in hits. Some 6.5% of all compounds tested hit in one or more screens of this group.
HCMV antiviral = qHTS Assay for inhibitors of the human cytomegalovirus (HCMV); HFF cells, HCMV-luciferase reporter, 72 h; hits give low values; activity change, negative = inhibition, % at 57.5 µM; hit rate 4.5% among 410,000; in the data active means activity change below about -60%; inconclusive means no clear call, values can overlap the other calls; inactive means above about -39%
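HFF cells seeded 16 h at 37C, treated with compounds, infected with luciferase-reporter HCMV at MOI 1 PFU/cell; luciferase read at 72 h post infection, normalized to buffer-only and Salinomycin controls.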
Lassa entry inh = qHTS for Inhibitors of binding or entry into cells for Lassa Virus | Lassa virus pseudotype entry inhibition, cell reporter | Potency, µM (doses to about 37.9 µM), hits mostly inhibitors | hit rate 1.2% among 300,000; calls by dose curve; tested in HEK293 cells; further: nearly all actives have a fitted effect of over 50% in size
VACV Venus inh = qHTS for Stage-Specific Inhibitors of Vaccinia Orthopoxvirus: Venus Reporter Primary qHTS | hit rate 0.46% among 330,000 | AID 720580, 2013 | Potency, µM (titrated, usually from 36.5 µM), actives largely listed as inhibitors | Vaccinia virus Venus reporter expression, fluorescence; calls by dose curve; tested in A549 cells; further: nearly all actives have a fitted effect of over 30% in size
Vaccinia mCherry = qHTS for Stage-Specific Inhibitors of Vaccinia Orthopoxvirus: mCherry Reporter Primary qHTS; Vaccinia virus mCherry reporter infection, fluorescence; Potency, µM (top dose mostly 36.5 µM), hits mostly inhibitors; hit rate 0.63% among 310,000; calls by dose curve; tested in A549 cells; further: nearly all actives have a fitted effect of over 35% in size
FMDV inh = High Throughput Screening for Foot and Mouth Disease Virus Antivirals | hit rate 1.2% among 410,000 | Potency, µM (titrated, usually from 57.9 µM), most hits filed as inhibitors | FMDV antiviral cell-based qHTS | AID 1159524, 2015; calls by dose curve; tested in HEK293T cells; further: read-out not given here; nearly all actives have a fitted effect of over 45% in size
Marburg entry inh = qHTS for inhibitors of binding or entry into cells for Marburg Virus. Marburg virus pseudotyped entry inhibition, cell reporter. Potency, µM (series often up to 37.8 µM), usual class: inhibitors. hit rate 1.8% among 300,000; calls by dose curve; tested in HEK293 cells
A number is an active result; n = inactive; u = inconclusive; x = no result shown; ! = not active in a repeat; [ ] = dose if it differs, or a comment.

SMILES	HCMV antiviral	Lassa entry inh	VACV Venus inh	Vaccinia mCherry	FMDV inh	Marburg entry inh
COc1ccc(C(=O)O/N=C(\N)c2ccccc2Cl)cc1OC	n	4.5µM	n	n	n	11µM
CC(C)C[C@H](CO)N(Cc1ccccc1)S(=O)(=O)N(Cc1ccccc1)[C@@H](CO)CC(C)C	u	x	u	14µM!	u	x
O=C(NC(=S)Nc1nc(-c2cccc([N+](=O)[O-])c2)cs1)c1cc(Cl)ccc1Cl	n	u	n	n	u	u
CC1Cc2ccccc2C[N+]1(C)CC(=O)c1cccc([N+](=O)[O-])c1 (configuration not stated)	x	x	n	n	x	x
O=C(/C=C/c1ccccc1)NC(=S)Nc1cccnc1	n	n	n	n	x	12µM
CCOC(=O)C1CCCN(CCc2ccccc2)C1 (configuration not stated)	n	x	x	x	n	x
CCC(=O)NC(c1cccs1)c1cc([N+](=O)[O-])c2cccnc2c1OC (configuration not stated)	-87	x	x	x	n	x
COc1ccccc1CN1CCCC(C(=O)c2ccccc2SC)C1 (configuration not stated)	n	u	n	n	n	10µM
CN1C(=O)C(=Cc2sc(=O)n(-c3ccccc3)c2N(C)C)C(=O)N(C)C1=O	-60	n	n	n	16µM	u
C/C(=N\OCc1cccc(C(=O)O)c1)c1ccc(Cl)cc1	n	u	n	n	10µM	u
CN1CCN(c2nc(-c3ccncc3)nc3ccccc23)CC1	n	n	n	n	n	7.9µM
COc1cc(OC)cc(-c2cc3nc(C)c(CCC(=O)NCc4ccc(Cl)cc4)c(C)n3n2)c1	-61.5	u	n	n	12.6µM	4.47µM
CCC(C)c1ccc2oc(-c3ccc(NC(=O)Cn4cnc5c(=O)n(C)c(=O)n(C)c54)cc3)nc2c1 (configuration not stated)	-72.7	u	x	x	n	u
CC(C)n1c(CN(C)Cc2ccccc2)nc2c1c(=O)n(C)c(=O)n2C	-89	u	n	n	18µM	u
CC(C)(C)OC(=O)N1CCC(CC2CC(c3cccc(Br)c3)=NO2)(C(=O)NCC2CCCCC2)CC1 (configuration not stated)	n	x	u	n	n	x
CCN(CCNC(=O)[C@H]1C=C(OC)C(=O)C[C@H](c2ccccc2)[C@@H]1C)C(C)=O	x	x	x	x	x	n
CN(C)CCCN(C(=O)c1cc(-c2cccs2)nc2ccccc12)c1nc2ccc(F)cc2s1	n	6.31µM	u	u	n	u
CCOC(=O)c1c2c3c(c(Cl)ccc3[nH]c1=O)C(=O)c1ccccc1-2	-97.1	n	n	n	n	n
Cc1cccc(OS(=O)(=O)NC(=O)OCC2CCCN3CCCCC23)c1 (configuration not stated)	n	n	n	n	31.6µM	n
CCOC(=O)CSc1nc(-c2ccc(F)cc2)cc(C(F)(F)F)c1C#N	n	n	n	n	32µM	n
CCN(CCNC(=O)Nc1ccc(Cl)cc1)c1ccccc1	n	16µM	u	x	u	u
CC(C)(C)c1nc(N2CCN(C(=O)c3ccco3)CC2)c2nnn(Cc3ccccc3)c2n1	u	25.9µM	x	x	28.2µM	u
O=c1[nH][nH]c2c([N+](=O)[O-])ccc(F)c12	-61.5	x	x	x	x	x
Cc1cc(F)ccc1NC(=O)Cn1c(=O)ccc2cc(S(=O)(=O)N3CCC(C)CC3)ccc21	n	n	n	n	n	x
CCn1cc(C(=O)NCCc2ccc(Cl)cc2)c(=O)c2cc(S(=O)(=O)N(C)C)ccc21	n	x	x	x	n	x
SMILES	HCMV antiviral	Lassa entry inh	VACV Venus inh	Vaccinia mCherry	FMDV inh	Marburg entry inh
COc1ccccc1NC(=O)c1cc(Sc2nncn2C)nc2ccccc12	n	n	11µM	x	n	n
CC(=O)NC(CC(=O)Nc1ccc(S(=O)(=O)N2CCCC2)cc1)c1ccccc1 (configuration not stated)	n	n	x	x	n	n
COc1cc(NC(=O)c2cccs2)c(C(=O)OCC(=O)c2cc(C)n(-c3ccccc3)c2C)cc1OC	n	u	n	n	3.98µM	3.55µM
O=[N+]([O-])c1ccc(Sc2ncccn2)c([N+](=O)[O-])c1	-97.2	u	u	u	14.1µM	u
O=C(c1ccc(Cn2c(=S)[nH]c3ccccc3c2=O)cc1)N1CCN(c2ccccn2)CC1	-65.3	u	u	n	u	u
CCn1cc(C(=O)Nc2ccc(C(C)C)cc2)c2cc(OC)c(OC)cc2c1=O	u	n	n	n	u	u
COc1cc2c(cc1OC)[C@@H]1N(C)c3ccccc3[C@@]13CCN(S(=O)(=O)C(F)(F)F)C3=C2	n	x	x	x	x	x
O=C(CSc1nnc(SCc2ccccc2)s1)N/N=C/c1c[nH]c2ccccc12	n	n	n	n	n	u
O=C(c1nc2ncccn2n1)N1CCOc2ccc(C(O)C(c3ccccc3)c3ccccc3)cc2C1 (configuration not stated)	x	x	n	n	n	x
Cc1c(C(=O)NCCN2CCOCC2)cnn1-c1nccc(-c2cc3ccccc3o2)n1	x	x	n	n	n	x
CCN1CCN(c2ccc(S(=O)(=O)N3CCCCC3)cc2NC(=O)/C=C/c2ccc([N+](=O)[O-])cc2)CC1	n	n	n	u	u	u
Cc1ccc(CN2C[C@@H](Sc3nc(C)cc(C)n3)C[C@H]2C(=O)N2CCN(c3ccccc3F)CC2)cc1	x	x	n	n	n	x
Cc1cccc(NC(=S)NCCc2ccccc2)n1	-72.4	u	n	u	n	u
CCCOc1ccc(CNC(=O)C(CC)n2nc(C)c3sc4ccccc4c3c2=O)cc1 (configuration not stated)	n	n	n	n	n	u
C#CCCCO/N=C1\C[C@@H](O)[C@@H](O)[C@@H]2[C@@H]3C(=O)N(C(C)(C)C)C(=O)[C@@H]3CC[C@H]12	x	x	x	x	x	n
Cc1ccc(C)c(N2CCN(c3ncnc4c3nc3n4CCCCC3)CC2)c1	n	n	n	n	n	x
O=C(NCCn1cc(SCc2ccc(C(F)(F)F)cc2)c2ccccc21)c1ccccc1F	n	n	n	n	u	n
Cc1ccccc1CN1CCCN(Cc2ccc(Cl)cc2)S1(=O)=O	-60.0	u	n	n	n	n
Cc1ccc(S(=O)(=O)N2CCN(c3nc(-c4ccncc4)nc4ccccc34)CC2)cc1	x	x	n	n	x	x
CCOC(=O)c1nn(-c2ccc(F)cc2)cc1O	n	n	n	n	n	n
COc1ccc(Oc2ccc(NC(=O)c3ccccc3C)cc2)cc1	-85	u	n	n	n	n
Cc1ccc(NC(=O)c2cc3c([nH]c2=O)CC(c2ccccc2)CC3=O)cc1 (configuration not stated)	x	x	n	n	x	x
CC[n+]1c(C)sc2cc(C)ccc21	n	x	x	x	n	x
COC(=O)c1onc(-c2ccccc2)c1C(=O)OC	n	n	n	x	n	n
CCOC(=O)c1ccc(N2C(=O)c3n[nH]c(-c4cccs4)c3C2c2ccc(C(C)C)cc2)cc1 (configuration not stated)	-106	n	n	n	u	u
COc1ccc(Cl)cc1C(=O)Nc1ccc([N+](=O)[O-])cc1Cl	x	x	n	n	x	x

Screening results: PubChem, National Center for Advancing Translational Sciences (NCATS)
